Data from ChEMBL document CHEMBL1201862, “PubChem BioAssay data set” (2004).
Hit rate of the full screen: of about 220,000 compounds, about 2,400 (1.1%) were called active. Inconclusive results (about 7%) are left out. No cut-off for these calls is given here. The full list was thinned out, with actives kept by preference.

These compounds were tested against Huntingtin (Homo sapiens) (UniProt P42858) (assay: qHTS Multiplex Assay to Identify Dual Action Probes in a Cell Model of Huntington: Aggregate Formation (GFP). [Related pubchem assays: 1482, 1471 ]).
Format: functional

Chain of Huntingtin (Homo sapiens) (P42858 whole entry): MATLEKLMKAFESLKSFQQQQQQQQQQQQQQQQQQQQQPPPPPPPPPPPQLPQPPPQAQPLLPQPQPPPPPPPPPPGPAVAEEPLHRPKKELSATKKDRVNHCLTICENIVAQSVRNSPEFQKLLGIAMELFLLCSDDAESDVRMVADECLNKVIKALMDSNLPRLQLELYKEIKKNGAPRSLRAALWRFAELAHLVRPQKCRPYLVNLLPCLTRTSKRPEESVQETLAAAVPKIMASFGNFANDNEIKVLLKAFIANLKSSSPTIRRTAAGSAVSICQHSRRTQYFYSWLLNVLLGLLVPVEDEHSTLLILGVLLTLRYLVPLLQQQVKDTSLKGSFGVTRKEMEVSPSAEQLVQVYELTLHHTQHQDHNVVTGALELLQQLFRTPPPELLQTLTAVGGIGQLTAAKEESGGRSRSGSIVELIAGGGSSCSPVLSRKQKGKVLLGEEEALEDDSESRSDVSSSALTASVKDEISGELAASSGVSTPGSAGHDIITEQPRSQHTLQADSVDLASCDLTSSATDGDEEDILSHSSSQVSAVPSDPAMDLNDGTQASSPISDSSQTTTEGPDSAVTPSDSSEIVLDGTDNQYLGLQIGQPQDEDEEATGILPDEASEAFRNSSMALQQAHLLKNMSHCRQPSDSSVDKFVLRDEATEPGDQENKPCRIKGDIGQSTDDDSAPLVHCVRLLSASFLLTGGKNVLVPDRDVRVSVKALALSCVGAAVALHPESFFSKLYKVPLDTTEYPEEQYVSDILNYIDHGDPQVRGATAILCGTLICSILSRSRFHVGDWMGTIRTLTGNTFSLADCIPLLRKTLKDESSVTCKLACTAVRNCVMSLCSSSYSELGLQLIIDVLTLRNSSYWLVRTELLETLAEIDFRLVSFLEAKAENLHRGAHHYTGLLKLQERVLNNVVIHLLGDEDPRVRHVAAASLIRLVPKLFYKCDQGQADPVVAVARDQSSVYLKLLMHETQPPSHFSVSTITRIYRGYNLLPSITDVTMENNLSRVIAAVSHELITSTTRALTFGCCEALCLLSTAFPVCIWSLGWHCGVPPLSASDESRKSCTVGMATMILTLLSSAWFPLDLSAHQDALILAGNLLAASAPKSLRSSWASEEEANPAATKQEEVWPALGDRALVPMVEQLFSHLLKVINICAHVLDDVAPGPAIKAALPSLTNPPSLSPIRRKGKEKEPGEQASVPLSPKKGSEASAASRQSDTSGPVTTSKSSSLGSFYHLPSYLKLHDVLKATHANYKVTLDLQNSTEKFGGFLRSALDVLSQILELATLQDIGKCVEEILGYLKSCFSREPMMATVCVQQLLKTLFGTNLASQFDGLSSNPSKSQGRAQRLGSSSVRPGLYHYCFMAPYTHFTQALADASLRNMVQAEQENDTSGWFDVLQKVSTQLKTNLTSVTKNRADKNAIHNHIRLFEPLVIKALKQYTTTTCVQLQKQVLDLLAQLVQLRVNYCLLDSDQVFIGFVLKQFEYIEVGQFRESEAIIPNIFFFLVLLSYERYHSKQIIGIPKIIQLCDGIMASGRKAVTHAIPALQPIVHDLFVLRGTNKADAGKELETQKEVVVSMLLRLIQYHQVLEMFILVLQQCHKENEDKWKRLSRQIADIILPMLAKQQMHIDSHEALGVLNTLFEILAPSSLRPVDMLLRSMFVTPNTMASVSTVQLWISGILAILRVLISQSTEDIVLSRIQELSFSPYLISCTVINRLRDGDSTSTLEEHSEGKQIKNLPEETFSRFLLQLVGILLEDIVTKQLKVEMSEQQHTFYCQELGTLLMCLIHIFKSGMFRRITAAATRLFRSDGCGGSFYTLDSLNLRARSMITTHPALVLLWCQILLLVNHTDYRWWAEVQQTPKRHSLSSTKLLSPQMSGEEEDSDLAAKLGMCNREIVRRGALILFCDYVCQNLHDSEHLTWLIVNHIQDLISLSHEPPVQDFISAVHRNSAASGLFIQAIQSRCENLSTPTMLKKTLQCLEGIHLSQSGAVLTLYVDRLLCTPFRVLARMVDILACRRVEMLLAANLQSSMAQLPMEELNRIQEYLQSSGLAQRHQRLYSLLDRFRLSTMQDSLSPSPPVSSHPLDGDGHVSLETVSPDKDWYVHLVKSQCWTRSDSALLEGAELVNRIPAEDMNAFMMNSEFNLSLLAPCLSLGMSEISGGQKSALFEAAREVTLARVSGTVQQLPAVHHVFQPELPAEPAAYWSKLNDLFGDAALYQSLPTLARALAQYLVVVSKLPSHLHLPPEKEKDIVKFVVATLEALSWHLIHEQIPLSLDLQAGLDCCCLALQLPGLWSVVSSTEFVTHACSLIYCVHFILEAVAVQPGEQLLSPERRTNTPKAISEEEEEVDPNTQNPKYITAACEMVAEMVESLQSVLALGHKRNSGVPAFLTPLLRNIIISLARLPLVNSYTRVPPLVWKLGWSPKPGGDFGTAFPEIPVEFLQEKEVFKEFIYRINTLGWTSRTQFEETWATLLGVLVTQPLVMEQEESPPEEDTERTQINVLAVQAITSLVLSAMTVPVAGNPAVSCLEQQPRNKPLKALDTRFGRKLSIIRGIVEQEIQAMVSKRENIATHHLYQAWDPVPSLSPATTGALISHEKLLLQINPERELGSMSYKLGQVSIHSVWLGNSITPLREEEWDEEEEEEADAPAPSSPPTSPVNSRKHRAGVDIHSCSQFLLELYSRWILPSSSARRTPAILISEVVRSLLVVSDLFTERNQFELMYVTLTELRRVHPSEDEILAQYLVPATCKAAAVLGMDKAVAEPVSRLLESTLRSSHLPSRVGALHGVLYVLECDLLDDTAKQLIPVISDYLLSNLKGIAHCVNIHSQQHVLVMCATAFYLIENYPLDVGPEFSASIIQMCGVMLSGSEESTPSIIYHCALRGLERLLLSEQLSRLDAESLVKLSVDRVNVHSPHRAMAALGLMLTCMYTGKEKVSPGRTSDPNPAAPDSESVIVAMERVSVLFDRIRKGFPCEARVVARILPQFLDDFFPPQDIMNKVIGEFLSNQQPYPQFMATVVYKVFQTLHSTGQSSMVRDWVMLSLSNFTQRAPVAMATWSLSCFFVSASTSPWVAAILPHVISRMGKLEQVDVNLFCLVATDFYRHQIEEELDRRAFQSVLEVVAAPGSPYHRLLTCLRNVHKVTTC

Potency, active:
CCOC(=O)Cn1c(-c2ccccn2)nc2ccccc21 224 µM
CCOc1ccc(S(=O)(=O)n2ccc(C)n2)c2ccccc12 56.2 µM
CCOC(=O)c1ccc(N2CN(CCc3ccccc3)CN=C2S)cc1 112 µM
CN(C)CCN(C(=O)c1ccc(S(=O)(=O)N(C)C)cc1)c1nc2cc3c(cc2s1)OCCO3 141 µM
O=C(c1nc2nc(-c3ccccc3)cc(C(F)(F)F)n2n1)N1CCOCC1 112 µM
CCOC(=O)c1c(NC(=O)C2=C(C)N=C(S)NC2c2ccc(F)cc2)sc(C)c1C (stereo not drawn) 112 µM
Cc1nnc2sc(SCc3ccc(Cl)cc3)nn2c1=O 891 µM
O=C1C2C3C=CC(C3)C2C(=O)N1CCCO (stereo not drawn) 89.1 µM
